Laboratory results taken from PubChem BioAssay (NCI).
This is part of a sample that, as a whole, favours compounds with a hit. Of some 79,000 tested, about 15% had one in any assay. Cut-off read from the data, not from the text of the source: active = growth inhibition above about 70%; inactive = the rest.

Legend:
[1] = NCI Yeast Anticancer Drug Screen. Data for the rad50 strain (AID 155);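 note: 0% = growth of vehicle-only cultures of the same strain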; conditions: S. cerevisiae rad50 strain growth inhibition; at 50.0 µM; active compounds read high
In short: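 Relative growth inhibition (compound vs vehicle) was measured in yeast with a defined repair-gene alteration.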

[2] = NCI Yeast Anticancer Drug Screen. Data for the mec2-1 strain (AID 157); conditions: S. cerevisiae mec2-1 strain, at 50.0 µM, active compounds read high
In short: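 Test agents were screened against the mec2-1 yeast strain, with defined DNA repair or cell cycle alteration. Growth was scored as inhibition against vehicle-only controls.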

[3] = NCI Yeast Anticancer Drug Screen. Data for the sgs1 mgt1 strain (AID 161);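 note: 0% = growth of cultures given vehicle only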; conditions: S. cerevisiae sgs1 mgt1 strain, at 50.0 µM, active compounds read high
In short: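 Inhibition of yeast growth, normalised to vehicle-treated controls, is reported for a strain bearing genetic alterations in DNA damage repair.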

[4] = NCI Yeast Anticancer Drug Screen. Data for the cln2 rad14 strain (AID 165);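 note: 0% = growth equal to vehicle treated cultures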; conditions: S. cerevisiae cln2 rad14 strain, at 50.0 µM, active compounds read high
In short: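 Growth of compound-exposed yeast (cln2 rad14 genotype) measured and expressed as inhibition relative to vehicle.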

[5] = NCI Yeast Anticancer Drug Screen. Data for the bub3 strain (AID 167); conditions: S. cerevisiae bub3 mutant strain, at 50.0 µM, active compounds read high
In short: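 Screening used yeast with an engineered genetic alteration affecting cell cycle control. Compound-exposed cultures were compared with vehicle cultures, and reduced growth was taken as inhibition.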

[6] = NCI Yeast Anticancer Drug Screen. Data for the mlh1 rad18 strain (AID 175); conditions: S. cerevisiae mlh1 rad18 strain growth inhibition; at 50.0 µM; active compounds read high
In short: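 In this whole-cell yeast screen, a strain with altered DNA damage repair is challenged with compound, and its growth is measured against matched vehicle-treated controls.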

Measured: growth inhibition

CC1=NN(C(=O)CC(=O)Nc2ccc(C(=O)O)cc2)C(=O)C1N=Nc1ccc(S(N)(=O)=O)cc1 (stereo unspecified)
inactive: [1] -4.7% | [2] -15.8% | [3] -1.5% | [4] -24.3% | [5] 0.55% | [6] -5.95%

COc1cc2oc3cc(OC)c(OC)c(CC=C(C)C)c3c(=O)c2c(O)c1CC=C(C)C
inactive: [1] -1.45% | [2] -30.6% | [3] 0.15% | [4] 5.8% | [5] -30.6% | [6] 21.2%

NC(N)=NCCCC(O)C(=O)O (stereo unspecified)
inactive: [1] -10.6% | [2] -11.8% | [3] -6.85% | [4] -2.95% | [5] 2.25% | [6] 0.85%

CC(C)C(O)C(=O)C(O)C(C)C (stereo unspecified)
inactive: [1] -13.4% | [2] -8.2% | [3] 4.5% | [4] 15.7% | [5] 3.4% | [6] -10.9%

COc1cc(C(SCc2ccccc2)SCc2ccccc2)ccc1O
inactive: [1] 28.6% | [2] 12.2% | [3] 30.9% | [4] 28.6% | [5] 17.4% | [6] 28.6%

Cc1ccc2cc(C)c(C)cc2c1
inactive: [1] 30.6% | [2] -3.35% | [3] -10.8% | [4] 16.1% | [5] -2.6% | [6] 12.8%

C=C(C)CNCC(=C)C
inactive: [1] 35.3% | [2] 14.1% | [3] -8.25% | [4] -16.8% | [5] 17.9% | [6] 21.6%

Nc1ccc([N+](=O)[O-])c2ccccc12
inactive: [1] 17.1% | [2] -8.75% | [3] 12.7% | [4] 10.8% | [5] 24.6% | [6] 12.7%

COc1ccc(C(=O)Nc2ccccc2)cc1
inactive: [1] 7.45% | [2] 8.7% | [3] -0.3% | [4] 6.25% | [5] -1.2% | [6] -4.65%

CCc1ccc([OH2+])c(C(=O)[O-])c1.CCc1ccc([OH2+])c(C(=O)[O-])c1.CCc1ccc([OH2+])c(C(=O)[O-])c1.CCc1ccc([OH2+])c(C(=O)[O-])c1.[Cu+2].[Cu+2]
inactive: [1] 18.9% | [2] 2.5% | [3] 21.6% | [4] 29.3% | [5] 8.75% | [6] 20.9%

O=C1/C(=C/c2ccccc2)CN(C(=O)Oc2ccccc2)C/C1=C\c1ccccc1
inactive: [1] -21% | [2] -15.2% | [3] -12.9% | [4] 10.3% | [5] -7.05% | [6] -13.8%

Cc1ccc(Cl)cc1NC(=O)Nc1cc(Cl)c(Cl)cc1C
inactive: [1] 3.55% | [2] 45% | [3] 43.5% | [4] -2.5% | [5] 45.9% | [6] 33.3%

Cn1c(=O)c2c(ncn2CN2CCN(Cn3cnc4c3c(=O)n(C)c(=O)n4C)CC2)n(C)c1=O
inactive: [1] 2.75% | [2] 28.2% | [3] -7.45% | [4] 16.1% | [5] -63.9% | [6] -30%

CCOc1ccc(/C=C2/C(=O)N(/C=C3/C(=O)Oc4ccccc4C3=O)C(=NC(C)=O)N2C)cc1
inactive: [1] 8.75% | [2] -13% | [3] -10.8% | [4] 12.7% | [5] -1.85% | [6] 2.35%

Cc1ccc(CO)cc1
inactive: [1] 13.9% | [2] -6.7% | [3] 21.9% | [4] -5.6% | [5] -2.05% | [6] 21.7%

O=CNC(NC=O)c1ccccc1[N+](=O)[O-]
inactive: [1] 29.9% | [2] 20.8% | [3] 30.1% | [4] 0.65% | [5] 52.5% | [6] 28.6%

NNC(=S)N/N=C(\CCCC(=O)NCCc1ccccc1)CC(=O)c1ccccc1
inactive: [1] -3.6% | [2] 12.8% | [3] -21.3% | [4] 18.1% | [5] 8.15% | [6] 8.8%

COC1C(O)=C2C(=O)OC(C)(O)/C=C/C=C\C=C/C=C/C(c3ccccc3)NC(=O)/C=C/C=C/C=C/C=C/C2(C)C1O (stereo unspecified)
inactive: [1] -1.7% | [2] -14.1% | [3] 3.3% | [4] 3.55% | [5] -9.3% | [6] 4.5%

CO/N=C1\C(C)(C)C(C)(C)C(C)(C)C1(C)SS(=O)(=O)O (stereo unspecified)
inactive: [1] 23.6% | [2] 19.1% | [3] 12.6% | [4] 17.6% | [5] 20.8% | [6] 29.9%

C[S+](C)c1ccc(Cl)cc1
inactive: [1] -1.45% | [2] -6.65% | [3] -21.2% | [4] 17.9% | [5] 11.3% | [6] 8.25%

CC(=O)Oc1c(C)c2c(O)c3c1C1=C(OCOC1=C(C)C3=O)/C(C)=C\C(C)(O)C(O)C(C)C(O)C1C(=O)OC(C(C)C1O)C(C)(O)/C=C/C=C(C)C(=O)N2 (stereo unspecified)
inactive: [1] 16.2% | [2] 3.65% | [3] -10.4% | [4] 8.95% | [5] 9.7% | [6] 5.5%

SC1c2ccccc2-c2ccccc21
inactive: [1] 30.1% | [2] 2.75% | [3] 7.5% | [4] 7.25% | [5] -30.2% | [6] 1.7%

CCOC(=O)c1c(-c2ccc([N+](=O)[O-])cc2)c(C#N)n(-c2ccccc2)c1C
inactive: [1] -1.25% | [2] 36% | [3] 28.4% | [4] -7.95% | [5] 45.1% | [6] 6.1%

C/C(=N\NC(=O)/C(C#N)=C\c1ccc(N(CCC#N)CCC#N)cc1)c1ccccc1
inactive: [1] 0.2% | [2] -14.2% | [3] -20.5% | [4] -6.9% | [5] -7.4% | [6] -1.95%

CC1C=CC(O)[C@]2(CO)CC3(CCC12)OCCO3 (stereo partly specified)
inactive: [1] -13.7% | [2] 3.95% | [3] -13.6% | [4] 17.6% | [5] -12.7% | [6] -16.3%

C=CCC(CNC(C)=O)(C1=CCCCC1)c1ccccc1 (stereo unspecified)
inactive: [1] 1.95% | [2] 13% | [3] 13.1% | [4] 19.8% | [5] 17.1% | [6] 12.7%

CCc1cc2c(Nc3ccccc3)c3c(nc2s1)CCCC3
inactive: [1] -15.3% | [2] -25.8% | [3] -8.75% | [4] 11.5% | [5] 16.4% | [6] -33.5%

C=CCSc1ccc(Cl)cc1[N+](=O)[O-]
inactive: [1] 18.8% | [2] -3.4% | [3] 6.05% | [4] -8.45% | [5] 4% | [6] 0.3%

CCCc1c(C)nc2scc(-c3ccccc3)n2c1=O
inactive: [1] 38.7% | [2] 16.5% | [3] 55.1% | [4] 37.4% | [5] 39.4% | [6] 34%

CC1=NC(C(=O)O)C(C)(C)S1 (stereo unspecified)
inactive: [1] 2.6% | [2] -8.3% | [3] -22.2% | [4] -0.95% | [5] -3.4% | [6] -6%

CC1C2CC(CC2O)C1(C)C (stereo unspecified)
inactive: [1] 11.3% | [2] 16.6% | [3] 18.1% | [4] 24.4% | [5] 6.3% | [6] 15.9%

COc1ccc(/C=C/C(CC(NO)c2ccc(OC)cc2)=N\O)cc1 (stereo unspecified)
inactive: [1] 0.1% | [2] -4.25% | [3] 3.05% | [4] -38% | [5] -8.7% | [6] 3.8%

COc1ccc(CC2OCCC3c4ccccc4NC23)cc1OC (stereo unspecified)
inactive: [1] -3.2% | [2] -3.5% | [3] 0.7% | [4] -10.2% | [5] 3% | [6] -2.05%

O=C(CN1CCCCC1)NC(=O)N/N=C\c1ccco1
inactive: [1] 0.1% | [2] 3% | [3] 6.1% | [4] -59% | [5] -0.15% | [6] 13.8%

O=C(O)Cc1c(-c2ccccc2)nc(=S)[nH]c1-c1[nH]c(=S)nc(-c2ccccc2)c1CC(=O)O
inactive: [1] -15.6% | [2] 10.1% | [3] -17% | [4] -12.3% | [5] 2.15% | [6] 2.25%

CCN(CC)c1ccc(C(=O)c2ccccc2C(=O)O)c(O)c1
inactive: [1] -38.2% | [2] -8.75% | [3] -27.4% | [4] 5.35% | [5] -15.8% | [6] 5.2%

Cc1cc2c(cc1Cl)SC(N/N=C(\N)c1ccc(Cl)cc1)=NS2(=O)=O
inactive: [1] -34.2% | [2] -0.8% | [3] -12.3% | [4] -16.2% | [5] -14.4% | [6] -8.1%

CN(C)c1ccc2[nH]cc(C(=O)O)c(=O)c2c1
inactive: [1] 4.15% | [2] 6.6% | [3] 10.3% | [4] -1.05% | [5] 28.8% | [6] 7.35%

O=C(CCCc1ccccn1)c1ccccc1
inactive: [1] 1.8% | [2] 3.85% | [3] 2.5% | [4] 5.35% | [5] -31.6% | [6] -1.45%

O=C(O)CS(=O)(=O)Cc1ccc(Cl)cc1Cl
inactive: [1] 15.6% | [2] 20.4% | [3] 24% | [4] 12.8% | [5] 25.1% | [6] 18.6%

COC1CC(OC2CCC3(C)C(=CCC4C3C(OC(C)=O)C(OC(=O)CC(C)C)C3(C)C(C(C)=O)CCC43O)C2)OC(C)C1OC1CC(OC)C(OC2CC(OC)C(OC3OC(C)C(OC4OC(CO)C(O)C(O)C4O)C(OC)C3O)C(C)O2)C(C)O1 (stereo unspecified)
inactive: [1] 2.4% | [2] 5.2% | [3] 16.4% | [4] 21.6% | [5] -7.45% | [6] -38.4%
